For 89 compounds, inhibition results are on record in PubChem BioAssay AID1259417 (TB Discovery Research, Infectious Disease Research Institute, 2018).

In all, about 1,100 compounds went through this assay and about 760 (69%) were called active. How the calls were made is not given here. So high a share suggests a set chosen from earlier hits. Some of the results follow.

The nature of this experiment: M. tuberculosis growth inhibition, HTS (AID 1259417).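 Further: bacteria grown with compound for 5 days at 37 °C.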 The settings on record: stronger effect = higher value, concentration not given here.
[1] abbreviates: M. tuberculosis DsRed fluorescence growth inhibition.
[2] abbreviates: M. tuberculosis growth inhibition.

As usually defined, the inhibition is the drop in the measured response relative to a control, in per cent.

As to `Cc1ccn2c(-c3csc(Nc4ccccn4)n3)c(C)nc2c1`, the inhibition by setting is: under setting [1], 98.9% (active); under setting [2], 100%.
The corresponding values for `Cc1ccc(-c2nnc(NC(=O)c3ccc([N+](=O)[O-])s3)o2)c(C)c1` are 41.9% (active) and 72.9%.
In the same order, the values of `Cc1ccc(NC(=O)C23CC4CCC(CC(C4)C2)C3)cc1` are 99.7% (active) and 96.9%.
In the case of `COC(=O)COc1ccc(NC(=O)c2ccccc2C)cc1`, the inhibition reads like this: under setting [1], 83.1% (active); under setting [2], 93.5%.
On to `CC(C)(C)C(=O)/C=C/Nc1ccccc1O`, for which the inhibition runs as follows: under setting [1], 99.2% (active); under setting [2], 98.5%.
Consider `Cc1cc(NC(=O)CSc2nnc(Cc3ccccc3)o2)no1`, for which the inhibition under setting [1] is -2.93% (inactive) and the inhibition under setting [2] turned out to be 6.89%.
Regarding `O=C1C(Cl)=C(Nc2ccccc2O)C(=O)N1c1ccc(Cl)c(Cl)c1`, the inhibition reads like this: under setting [1], 95.4% (active); under setting [2], 94.6%.
The corresponding values for `Cc1ccc2c(c1)c1ncnc(N3CCc4ccccc4C3)c1n2C` are 99.1% (active) and 100%.
In the same order, the values of `Cc1cc(Cl)ccc1NC(=O)CCc1ccc(S(=O)(=O)NC(C)C)cc1` are 94.8% (active) and 83.1%.
The corresponding values for `Cc1ccc(OCCN2CCN(c3nc(NCc4ccccc4)c4ccccc4n3)CC2)cc1` are -1.14% (inactive) and -0.136%.
As for `CCOC(=O)CSc1nnc(-c2cccc(Br)c2)o1`, the inhibition is, setting by setting: under setting [1], 67.1% (active); under setting [2], 85.8%.
Take `O=C(CCN1C(=O)C2C3C=CC(C4CC34)C2C1=O)Oc1cccc2cccnc12` (stereo not drawn): the inhibition under setting [1] was 100% (active) and the inhibition under setting [2] was 101%.
In the same order, the values of `Cc1ccc2nc(N(CCCn3ccnc3)C(=O)c3ccco3)sc2c1` are 96.9% (active) and 98.4%.
The corresponding values for `CCc1nc2sc(C(=O)NCc3ccc(F)cc3)c(N)c2c(C(F)(F)F)c1C` are 41.1% (active) and 20.9%.
Turning to `O=C(Nc1sc2c(c1C(=O)NCc1ccco1)CCC2)c1ccccc1[N+](=O)[O-]`, the inhibition is 3.29% (inactive) under setting [1] and -5.87% under setting [2].
The corresponding values for `Cc1ccc(CSc2nnc(CCCCCNC(=O)OC(C)(C)C)o2)cc1` are 30.6% (active) and 36.2%.
In the same order, the values of `COC(=O)C(CC(=O)c1ccc(Br)cc1)n1ccnc1` (stereo not drawn) are 100% (active) and 100%.
In the same order, the values of `CCOC(=O)c1c(-c2ccccc2)csc1NC(=O)c1cc2ccccc2oc1=O` are 7.43% (active) and 32.3%.
Turning to `O=C(COc1cccc2ccccc12)c1ccc(Cl)cc1`, the inhibition by setting is: under setting [1], 17% (active); under setting [2], 36.9%.
Take `COc1ccc(-c2nnc(SCC(=O)Nc3ccc([N+](=O)[O-])cc3)o2)cc1`: the inhibition is 23.1% (active) under setting [1] and 88.8% under setting [2].
In the same order, the values of `CCCC(=O)OCCNc1cc(SCc2ccco2)c2nonc2c1[N+](=O)[O-]` are 22% (inactive) and 21%.
The corresponding values for `CC(C)OC(=O)CSc1nnc(-c2ccc(N(C)C)cc2)o1` are 81.3% (active) and 91.9%.
In the same order, the values of `COC(=O)CSc1ccnc2cc(Cl)ccc12` are 27% (active) and 74.4%.
Regarding `COC(=O)COc1ccc(NC(=O)COc2ccc(C(C)(C)C)cc2)cc1`, the inhibition under setting [1] was 98.8% (active) and the inhibition under setting [2] is 99.4%.
The corresponding values for `CCc1nc2ccccc2n1CC(O)COc1ccc(I)cc1` (stereo not drawn) are 99.5% (active) and 100%.
The corresponding values for `CCOC(=O)c1cnc2ccc(OC)cc2c1Nc1ccc2c(c1)OCCO2` are 36.6% (active) and 24%.
In the same order, the values of `COc1ccc2c(c1)CCC1Sc3ccccc3N=C21` (stereo not drawn) are 1.21% (inactive) and 17%.
In the case of `COC(=O)c1ccc(NC(=O)CSc2nc(-c3cccc(C)c3)ns2)cc1`, the inhibition is, setting by setting: under setting [1], 15.3% (active); under setting [2], 38.3%.
In the same order, the values of `CCOC(=O)CSc1ncc(-c2cccc(Cl)c2)cn1` are 15% (active) and 70.5%.
The corresponding values for `O=C(Nc1ccc(Cl)cc1C(F)(F)F)c1ccc([N+](=O)[O-])o1` are 60.7% (active) and 58.1%.
The corresponding values for `CC(=O)Oc1cc2c(cc1Cl)C1(CC(c3ccccc3Cl)O2)CC(C)(C)NC(=S)N1` (stereo not drawn) are -2.34% (inactive) and -4.82%.
On to `Cc1cc(=O)[nH]c(-n2nc(C)cc2C)n1`, for which the inhibition under setting [1] was 91.4% (active) and the inhibition under setting [2] was 94.9%.
On to `CCCCCCCCOC(=O)c1c(CSC(=N)N)n(C)c2cc(Br)c(OC(C)=O)cc12`, for which the inhibition by setting is: under setting [1], 26.7% (inactive); under setting [2], 4.13%.
The corresponding values for `COc1cc(C(=O)Nc2sc3c(c2C(=O)NCC2CCCO2)CCC3)cc(OC)c1OC` (stereo not drawn) are -3.52% (inactive) and -31.7%.
The corresponding values for `CC(C)(C)c1ccc(OCCN2C(=O)C(=O)c3cc(Br)ccc32)cc1` are -0.55% (inactive) and -12%.
The corresponding values for `COc1cccc(C(=O)NC(=S)Nc2ccc(N3CCN(C(=O)c4cccs4)CC3)c(Cl)c2)c1` are 62% (active) and 11.5%.
With `COC(=O)COc1ccc(CSCC(=O)Nc2ccc3ccccc3c2)cc1`, the inhibition by setting is: under setting [1], 33.1% (active); under setting [2], 58.5%.
In the same order, the values of `COC(=O)CSc1ncnc2c1nnn2Cc1ccc(F)cc1` are 99.8% (active) and 99.8%.
The corresponding values for `CCCS(=O)(=O)c1nnnn1-c1cccc(OC)c1` are 101% (active) and 100%.
The corresponding values for `C=CCn1c(O)c(C2=c3ccccc3=NC2=O)sc1=N` are -9.61% (inactive) and 14.7%.
Turning to `Cc1ccc(Nc2ccccc2N)cc1`, the inhibition by setting is: under setting [1], 99.5% (active); under setting [2], 99.1%.
The corresponding values for `Cc1c(CNC(=O)c2cnn3c2NC(c2ccc(Br)cc2)CC3C(F)(F)F)cnn1C` (stereo not drawn) are 57.6% (active) and 17.9%.
`COc1ccc(OC(C)C(=O)Nc2ccc(I)cc2)cc1` (stereo not drawn): the inhibition was 76% (active) under setting [1] and 79.3% under setting [2].
In the same order, the values of `Cc1cnc(NC(=O)CSc2ccc(Cl)cc2)s1` are -1.45% (inactive) and -17.5%.
The corresponding values for `COc1ccc(NC(=O)c2c(NC(=O)c3ccc([N+](=O)[O-])o3)sc3c2CCC3)cc1` are 96.5% (active) and 96.2%.
Regarding `CCOC(=O)c1c(NC(=O)c2ccc([N+](=O)[O-])c(C)c2)sc(C)c1-c1ccccc1`, the inhibition is, setting by setting: under setting [1], 2.11% (inactive); under setting [2], -28.3%.
In the same order, the values of `CCn1nnc(NC(=O)c2sc3ccccc3c2Cl)n1` are 41.4% (active) and 47.8%.
In the same order, the values of `CC1CCN(C(=S)NC(=O)c2ccc(Cl)cc2)CC1` are 24.6% (active) and 49.7%.
In the case of `CCOC(=O)CSc1nnc(-c2ccc(OC)cc2OC)o1`, the inhibition is 42.1% (active) under setting [1] and 70.4% under setting [2].
The corresponding values for `O=C(OCc1nnc(-c2ccccc2)o1)c1cc(-c2cccs2)nc2ccccc12` are 83.3% (active) and 100%.
The corresponding values for `CS(=O)(=O)Cc1nc2ccccc2oc1=O` are 99.8% (active) and 99.5%.
As to `COCCn1nnnc1C(c1cc2cc(OC)ccc2[nH]c1=O)N1CCC(Cc2ccccc2)CC1` (stereo not drawn), the inhibition under setting [1] is 6.25% (inactive) and the inhibition under setting [2] was -12.1%.
The corresponding values for `COC(=O)CSc1ncnc2c1cnn2-c1ccc(F)cc1` are 27.3% (active) and 86.2%.
The corresponding values for `Cc1ccc(C)c(-c2nnc(NC(=O)C3COc4ccccc4O3)o2)c1` (stereo not drawn) are 66.1% (active) and 90%.
In the same order, the values of `CCOC(=O)COc1ccc2c(=O)c(Oc3cnn(-c4ccccc4)c3)c(C)oc2c1` are 79% (active) and 94.4%.
With `COC(=O)C(C)Sc1nnc(-c2ccc(Br)cc2)o1` (stereo not drawn), the inhibition under setting [1] was 71.1% (active) and the inhibition under setting [2] amounted to 95.8%.
The corresponding values for `O=C(Nc1ncnc2sc3c(c12)CCCC3)c1ccc(F)cc1` are 26.6% (active) and 61.8%.
For `N#Cc1cc2c(nc1SCC(=O)OCc1ccccc1)CCC2`, the inhibition reads like this: under setting [1], 99.7% (active); under setting [2], 99.7%.
The corresponding values for `Cc1ccc(C)c(-c2cc(C(=O)Nc3nccs3)c3ccccc3n2)c1` are -0.261% (inactive) and -26.2%.
In the same order, the values of `COC(C)(C)C#CC(=O)c1cccc2ccccc12` are 100% (active) and 98.9%.
In the same order, the values of `CCOC(=O)COc1ccc2ccccc2c1C=C(C)[N+](=O)[O-]` are 24% (inactive) and 10.8%.
As for `COc1cc(/C=C/c2ccc3c([N+](=O)[O-])cccc3n2)ccc1OCC(=O)O`, the inhibition was 89.6% (active) under setting [1] and 92.7% under setting [2].
The corresponding values for `Cn1ccnc1C(O)c1cc(C(C)(C)C)c(O)c(C(C)(C)C)c1` (stereo not drawn) are 22.8% (inactive) and 28.3%.
The corresponding values for `O=C(OCC#CCSc1nc2ccccc2o1)c1ccco1` are 59.9% (active) and 68.2%.
The corresponding values for `COc1ccc2nc(C)cc(SCC(=O)OC(C)C)c2c1` are 89.3% (active) and 99.6%.
On to `O=C(Nc1nnc(-c2ccccc2)o1)c1ccco1`, for which the inhibition was 20.9% (active) under setting [1] and 32.7% under setting [2].
The corresponding values for `Cc1nnc(NC(=O)c2ccc3ccccc3c2)o1` are 98.3% (active) and 99.1%.
In the same order, the values of `N=c1c2c(-c3ccccc3)c(-c3ccccc3)n(Cc3ccco3)c2ncn1Cc1ccco1` are 71% (active) and 61.5%.
In the same order, the values of `CCOc1cc2c3c(c1)C1(C(=O)N3C(C)(C)C=C2C)C(C#N)=C(N)Oc2cc(O)ccc21` (stereo not drawn) are 10.6% (inactive) and -4.41%.
Take `O=C(Oc1ccccc1)c1ccc(S(=O)(=O)N2CCCCC2)cc1`: the inhibition is, setting by setting: under setting [1], 12% (active); under setting [2], 46.3%.
The corresponding values for `COC(=O)C(Oc1ccc2c(c1)oc(=O)c1cc(OC)ccc12)c1ccccc1` (stereo not drawn) are 27.2% (active) and 79.5%.
For `COc1ccc2nc(C)c3cc(C)oc3c2c1`, the inhibition is 99.8% (active) under setting [1] and 99.6% under setting [2].
The corresponding values for `O=[N+]([O-])c1ccc(NCCNc2nc3ccccc3nc2N2CCOCC2)cc1` are 8.52% (inactive) and -3.69%.
The corresponding values for `COc1ccc(Nc2ccccc2N)cc1` are 96% (active) and 97.4%.
For `CCCCOC(=O)COc1ccc2c(=O)c(Oc3ccc(OCC)cc3)c(C)oc2c1`, the inhibition by setting is: under setting [1], 31.4% (active); under setting [2], 83.7%.
The corresponding values for `Cc1cccc(N2CCN(c3ncnc4sc5c(c34)CCCC5)CC2)n1` are 7.93% (inactive) and -17.2%.
In the case of `Cc1ccc2nc(NCc3ccccc3)[nH]c2c1`, the inhibition runs as follows: under setting [1], 43% (active); under setting [2], 23.1%.
In the same order, the values of `O=C(CCSc1ccccc1)Nc1nnc(-c2ccc3c(c2)CCCC3)o1` are 20.9% (inactive) and 26.4%.
In the same order, the values of `COC(=O)c1sccc1NC(=O)c1c(F)c(F)c(F)c(F)c1F` are 99.1% (active) and 97.7%.
The corresponding values for `CC1Cc2cc(-c3nn(-c4ccccc4)cc3C=C3SC(=S)NC3=O)ccc2O1` (stereo not drawn) are 27% (active) and 38.2%.
As to `O=C(Nc1nnc(C2CCCCC2)s1)c1sc2ccccc2c1Cl`, the inhibition by setting is: under setting [1], 0.622% (inactive); under setting [2], -19.5%.
The corresponding values for `Cc1nc2ccccc2n1CC(O)COc1ccc(C2C=CCC2)cc1` (stereo not drawn) are 101% (active) and 101%.
In the same order, the values of `O=C(NCCc1ccc(Cl)cc1)C1CCC(CNc2c(N3CCCCC3)c(=O)c2=O)CC1` (stereo not drawn) are 96.1% (active) and 90%.
In the same order, the values of `COc1ccc(C2CC(c3c(-c4ccccc4)c4cc(Br)ccc4[nH]c3=O)=NN2C(=O)c2ccccc2)cc1` (stereo not drawn) are 9.47% (inactive) and 8.15%.
`Cc1nn(Cc2ccccc2Cl)c2sc(C(=O)NCc3ccc4c(c3)OCO4)cc12`: the inhibition by setting is: under setting [1], -3.53% (inactive); under setting [2], -15.9%.
As to `N#Cc1ccc(-c2ccc(OCC(N)=O)cc2)cc1`, the inhibition by setting is: under setting [1], 17.9% (active); under setting [2], 86.6%.
Consider `Cn1nc([N+](=O)[O-])nc1Sc1nnc(-c2cccnc2)o1`, for which the inhibition was 87.1% (active) under setting [1] and 91.2% under setting [2].
Turning to `COC(=O)c1ccc(NC(=O)CSc2nnc(Cc3ccc(OC)cc3)o2)cc1`, the inhibition by setting is: under setting [1], 18.7% (active); under setting [2], 53.1%.
In the same order, the values of `c1ccc(OCc2nn3c(-c4n[nH]c5c4CCC5)nnc3s2)cc1` are 99.1% (active) and 99.6%.
